The list is not random: actives were taken first. Their share in the collection is about 3.7%.
esBAF inh – Bmi1 luciferase reporter increase in mESCs, primary screen, esBAF inhibitor project, mouse ES cells, Bmi1 luciferase knock-in, single point; 24 h; 100% = twice the neutral-well signal; reporter increase, % at 12.5 µM; actives 2% (n = 350,000); in the data active = activation above about 40%; inconclusive = no clear call, values can overlap the other calls;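 note: 0% = median of the plate's neutral control wells and 100% = double that signal; a rise in the Bmi1 reporter signal indicates esBAF inhibition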
Ecoli rRNA inh – reduced GFP signal of wild-type E. coli, primary screen, bacterial rRNA inhibitor project, GFP/RFP fluorescence, OD600, single point; GFP signal change (wild-type ribosome), % (test concentration not listed); E. coli WT GFP vs humanized-ribosome RFP mutants, 24 h; active compounds read low; DMSO median 0, no signal -100; AID 720706, 2013; actives 1.6% (n = 350,000);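 active = significant combined selectivity score with lowered wild-type GFP, culture density cut under 30%, mutant RFP and density less affected; inactive = any of these conditions unmet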
Wnt act – Wnt/beta-catenin pathway activators, primary screen, cell-based, plate reader, single point; activation, % at 9.35 µM; actives 1.2% (n = 300,000); AID 743398, 2014; Wnt/beta-catenin reporter cell assay, activator; in the data active = activation above about 30%, passing the limit was not always enough; inconclusive = no clear call, values can overlap the other calls;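 note: 0% = neutral control wells and 100% = positive control wells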
MITF TRPM1 HTS – activators of MITF-driven TRPM1 promoter reporter, primary screen, cell-based, SK-MEL-5, luciferase, single point; SK-MEL-5 TRPM1-promoter luciferase, 24 h; % of positive control, neutral wells = 0; activation, % at 12.5 µM; actives 0.75% (n = 300,000); AID 588334, 2011;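 active = mean activation of at least 80% with every replicate also reaching 80%; inconclusive = mean reaches 80% but some replicate falls short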;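 note: 0% = neutral control wells and 100% = parthenolide positive control wells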
AF4-AF9 inh – inhibitors of AF4 peptide binding to AF9, primary screen, biochemical, AlphaScreen, biotin-AF4 peptide, FLAG-AF9, single point; Protein AF-9 (Homo sapiens), P42568; inhibition, % at 10 µM; actives 0.47% (n = 350,000);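 active = every replicate reaching a set inhibition limit, whatever the replicate mean, cut at about 25% in these data; inconclusive = mean inhibition reaches that limit but some replicates miss it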;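 note: 0% = plate neutral control median and 100% = total signal loss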
Target sequence (P42568 whole entry, looked up): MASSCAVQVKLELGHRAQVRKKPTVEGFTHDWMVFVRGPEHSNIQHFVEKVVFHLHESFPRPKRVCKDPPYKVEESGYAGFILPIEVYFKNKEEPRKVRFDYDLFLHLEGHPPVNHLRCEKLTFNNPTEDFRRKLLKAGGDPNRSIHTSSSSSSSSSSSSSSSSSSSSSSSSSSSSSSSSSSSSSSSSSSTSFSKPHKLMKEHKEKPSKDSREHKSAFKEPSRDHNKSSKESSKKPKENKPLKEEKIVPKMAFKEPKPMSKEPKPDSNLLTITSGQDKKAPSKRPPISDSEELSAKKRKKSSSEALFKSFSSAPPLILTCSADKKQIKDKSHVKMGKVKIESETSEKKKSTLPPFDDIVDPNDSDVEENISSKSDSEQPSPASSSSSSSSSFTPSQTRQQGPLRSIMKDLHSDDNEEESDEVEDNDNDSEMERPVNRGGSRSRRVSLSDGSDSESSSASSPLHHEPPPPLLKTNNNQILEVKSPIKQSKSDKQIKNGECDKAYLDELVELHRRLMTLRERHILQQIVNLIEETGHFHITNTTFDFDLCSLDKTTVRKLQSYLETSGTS
* = called active by the depositor; u = inconclusive; x = no result given.

SMILES	esBAF inh	Ecoli rRNA inh	Wnt act	MITF TRPM1 HTS	AF4-AF9 inh
C/C(=N\OC(=O)c1cccc(C(F)(F)F)c1)c1sc(-c2ccccc2)nc1C	77*	x	x	u	x
Cc1ccc(-c2[nH]n3c(=O)c4c(nc3c2C)CCCC4)cc1	53*	-2	x	x	x
CN(C)CC(=O)N[C@H]1C=C[C@H](CC(=O)NCc2ccc(Cl)cc2)O[C@H]1CO	4	0	x	x	-2
N/C(=N\OC(=O)Cc1ccccc1)c1ccc(Br)cc1	x	x	9	18	-15
Cc1csc(NC(=O)CCSCCc2ccccn2)n1	-5	-2	0	10	42*
CC(/C=C1\SC(=S)N(CC(=O)O)C1=O)=C\c1ccccc1	x	6	0	11	-1
Cc1ccc(Cc2c(-c3ccc(Br)cc3)nc3ccc(Br)cn23)cc1	66*	-15	6	x	2
CC=Cc1ccc2n(c1=O)C[C@@H]1[C@@H](CO)[C@H](C(=O)N[C@@H](C)c3ccccc3)[C@H]2N1CC (mixture of isomers)	-1	5	x	x	1
COc1ccc(-n2cc(CNCc3cccnc3)c(-c3cccc(F)c3)n2)cc1	3	-39	1	8	0
CC(=O)c1cccc(NC(=O)CCCOc2ccc(C)cc2)c1	0	-11	1	-7	-12
Cc1c(C(=O)Nc2ccccc2)sc2nc(-c3ccccc3)cn12	u	x	58*	27	x
Cc1ccccc1N1CCN(Cc2nc(Cc3ccccc3)no2)CC1	x	-28*	1	-3	1
CNC[C@@H]1OCCCC[C@@H](C)Oc2ccc(NS(=O)(=O)c3ccc(Cl)cc3)cc2C(=O)N([C@H](C)CO)C[C@H]1C	-7	9	x	x	-5
CCCCOc1ccc(NC(=O)CN2CCN(Cc3ccccc3)CC2)cc1	2	-4	6	-7	1
COc1ccccc1OCCNC(=O)CNC(=O)c1ccc2c(c1)OCO2	-2	11	0	-1	4
CNC[C@H]1OCCCC[C@@H](C)Oc2ccc(NC(=O)c3ccccc3)cc2C(=O)N([C@H](C)CO)C[C@H]1C	-1	3	x	x	x
CCOc1ccc(N(CC(=O)OC)S(=O)(=O)c2ccc(OC)c(OC)c2)cc1	6	x	x	-3	x
Cn1c(C(=O)Nc2ccc3c(c2)OCO3)cc2sccc21	33	x	x	62	x
O=C(NC1=NCCS1)c1cc(-c2ccc(F)cc2)nc2ccccc12	x	11	x	41	0
CC1c2[nH]c3ccccc3c2CCN1S(C)(=O)=O (stereo not drawn)	-3	x	-6	-8	x
CCn1c(C)cc(/C=C2/SC(=O)N(C(C)C(=O)OC)C2=O)c1C (stereo not drawn)	30	-3	47*	u	15
c1ccc(CSc2nnc(-c3cccnc3)o2)cc1	42*	x	6	50	x
CC(=O)C1=C(Nc2ccc(C)cc2)CC(C)(O)C(C(C)=O)C1c1ccco1 (stereo not drawn)	-7	x	0	-11	20
Cc1ccc(-c2csc(NC(=O)CSc3nc(C)cs3)n2)cc1	45*	-33	6	46	x
O=C(c1cc(=O)c2ccccc2o1)N1CCN(c2cccc(Cl)c2)CC1	x	-30*	0	4	0
SMILES	esBAF inh	Ecoli rRNA inh	Wnt act	MITF TRPM1 HTS	AF4-AF9 inh
COc1ccc(C(=O)NC(=S)NCc2cccnc2)cc1Cl	-6	-21*	-2	1	2
O=C(CN1CCc2cc3c(cc2C1)OCCCO3)Nc1ccc(S(=O)(=O)N2CCCC2)cc1	2	-14	-1	-13	2
C#CCOCCOCCOCCNc1nc(N2CCN(C(=O)CCCCCCCCCCNC(=O)[C@H]([C@@H](C)CC)n3cc(CCCCN=C(N)N)nn3)CC2)nc(N2CCN(C(=O)CCCCCCCCCCNC(=O)[C@@H]([C@H](C)O)n3cc(C)nn3)CC2)n1	-38	-40*	x	-66	x
COc1cc(OC)c(C(=O)NNC(=S)NC2CCCCC2)cc1OC	x	-4	-3	2	1
O=C(Cn1cnc2ccccc2c1=O)NCc1ccc2c(c1)OCO2	-9	x	x	11	x
O=C(COC(=O)CC1CCCC1)Nc1cc2c(cc1Cl)C(=O)c1ccccc1C2=O	50*	x	39*	29	x
CC(C)(C)N1C(=O)c2ccc(C(=O)Nc3ccc(O)cc3)cc2C1=O	u	-2	48*	x	4
Cn1ccc2c(-c3ccc(F)cc3)cc3c(c21)C1CCC3C1 (stereo not drawn)	9	-2	13	x	6
c1ccc2oc(SCc3cn4ccsc4n3)nc2c1	31	x	66*	50	x
COc1ccc(C2=NN3C(C2)c2ccccc2OC3c2cccs2)cc1 (stereo not drawn)	x	-36	49*	57	4
C[C@@H]1CN([C@@H](C)CO)C(=O)c2cccc(NC(=O)c3cnccn3)c2O[C@H]1CN(C)C(=O)Nc1ccc2c(c1)OCO2	4	1	x	x	-1
COc1ccc(NS(=O)(=O)c2cccc(Cl)c2Cl)cc1S(=O)(=O)N1CCCCC1	x	-35*	-4	-10	3
CCC(c1nc2ccccc2[nH]1)N(C(=O)Cc1cc(OC)cc(OC)c1)c1ccc(N2CCOCC2)cc1 (stereo not drawn)	0	-7	-1	x	4
C[C@@H]1CN([C@@H](C)CO)C(=O)c2cc(N(C)C)ccc2O[C@H]1CN(C)C	5	2	x	x	-3
COc1cc2ccccc2cc1C(=O)Nc1ccc(O)cc1	u	1	53*	x	0
O=C(Nc1ccc2oc(-c3ccncc3)nc2c1)c1ccccc1	11	9	0	1	-2
Cc1c(C(=O)Oc2ccc(Cl)cc2)n(C)oc1=O	-12	13	-2	-2	-3
O=C1N=C(N2CCOCC2)S/C1=C1\C(=O)N(Cc2ccccc2)c2ccccc21	52*	x	6	74	x
C=C(C)CSc1nncn1/N=C/c1ccc(OC)cc1	50*	x	x	98*	x
Cc1cccc(N2CCN(S(=O)(=O)c3ccc4c(c3)C(C)(C)C(=O)N4C)CC2C)c1 (stereo not drawn)	-1	-2	-3	3	2
c1csc(-c2nc(CN3CCSCC3)cs2)c1	-49	2	43*	-9	4
COc1ccc([C@H]2CC(=O)C=C(c3ccc4c(c3)OCCO4)C2)cc1	14	-21*	5	17	0
COc1cc(C2C(C#N)=C(N)OC3=C2C(=O)CC(C)(C)C3)cc([N+](=O)[O-])c1O (stereo not drawn)	x	6	40*	-7	0
CC(C)C[C@H]1CN([C@@H](Cc2ccccc2)CN2CCC[C@@H]2CN2C(=O)C(=O)NC[C@@H]2Cc2ccc(O)cc2)C(=O)C(=O)N1CC1CCCCCC1	-7	-16	-1	x	1
COc1ccc(N2CCN(Cc3cc4c(cc3Br)OCCO4)CC2)cc1	-1	-7	0	-15	27*
SMILES	esBAF inh	Ecoli rRNA inh	Wnt act	MITF TRPM1 HTS	AF4-AF9 inh
CC(=O)NC(CCS(C)(=O)=O)C(=O)Nc1cccc(Cl)c1Cl (stereo not drawn)	-4	0	-1	-6	9
O=C(c1ccc2c(c1)OCO2)N1CCN=C1SCc1cccnc1	3	6	-3	-13	3
O=C(COC(=O)c1ccc(Cl)nc1)NC1CCCCCC1	-8	2	-2	3	-1
c1ccc(-c2ccc(-n3ccnc3)cc2)cc1	56*	x	u	67	x
CN(CC(=O)Nc1cccc(F)c1)C(=O)c1cccnc1Sc1ccccc1Cl	2	4	0	5	-74
COc1ccc(/C=N/NC(=O)c2ccoc2C)cc1COc1c(C)cccc1C	50*	x	16	x	x
CCCCOC(=O)Nc1ccc(C)c(Cl)c1	57*	x	-3	60	x

Assay outcomes as filed in PubChem BioAssay.
